The supplement of paper PMC6897291

Assays:
U-2932 [1] = assay: growth inhibition by drug alone (1 - RLU/untreated control) (fraction); higher = stronger inhibition; conditions: 177Lu-lilotomab satetraxetan 0 ug/ml
Procedure, shortened: (§1)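 RIVA or U-2932 cells, untreated or pretreated 18 h with a radiolabelled anti-CD37 antibody conjugate (~600 MBq/mg; 0.5 µg/ml RIVA, 1 µg/ml U-2932), were washed and seeded at 3,000 cells/well on plates pre-printed with the Selleck Cambridge Cancer Compound library. Doses were 10/100 nM (RIVA) or 10/1,000 nM (U-2932). RealTime-Glo luminescence was read daily from day 3 after 1 h at 37°C. Growth inhibition is 1 − RLU/mean of 48 untreated no-drug wells per plate.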

RIVA [2] = assay: as above; conditions: 177Lu-lilotomab satetraxetan 0 ug/ml
Procedure, shortened: as §1

U-2932 [3] = assay: growth inhibition by drug plus 177Lu-lilotomab satetraxetan (1 - RLU/untreated control) (fraction); higher = stronger inhibition; conditions: 177Lu-lilotomab satetraxetan 1 ug/ml
Procedure, shortened: as §1

RIVA [4] = assay: as above; conditions: 177Lu-lilotomab satetraxetan 0.5 ug/ml
Procedure, shortened: as §1

Row | Compound | growth inhibition by drug alone (U-2932 [1]; 10 nM, time (day): 3) | growth inhibition by drug alone (U-2932 [1]; 10 nM, time (day): 4) | growth inhibition by drug alone (U-2932 [1]; 10 nM, time (day): 5) | growth inhibition by drug alone (U-2932 [1]; 10 nM, time (day): 6) | growth inhibition by drug alone (U-2932 [1]; 1000 nM, time (day): 3) | growth inhibition by drug alone (U-2932 [1]; 1000 nM, time (day): 4) | growth inhibition by drug alone (U-2932 [1]; 1000 nM, time (day): 5) | growth inhibition by drug alone (U-2932 [1]; 1000 nM, time (day): 6) | growth inhibition by drug alone (RIVA [2]; 10 nM, time (day): 3) | growth inhibition by drug alone (RIVA [2]; 10 nM, time (day): 4) | growth inhibition by drug alone (RIVA [2]; 10 nM, time (day): 5) | growth inhibition by drug alone (RIVA [2]; 10 nM, time (day): 6) | growth inhibition by drug alone (RIVA [2]; 100 nM, time (day): 3) | growth inhibition by drug alone (RIVA [2]; 100 nM, time (day): 4) | growth inhibition by drug alone (RIVA [2]; 100 nM, time (day): 5) | growth inhibition by drug alone (RIVA [2]; 100 nM, time (day): 6) | growth inhibition by drug plus 177Lu-lilotomab satetraxetan (U-2932 [3]; 10 nM, time (day): 3) | growth inhibition by drug plus 177Lu-lilotomab satetraxetan (U-2932 [3]; 10 nM, time (day): 4) | growth inhibition by drug plus 177Lu-lilotomab satetraxetan (U-2932 [3]; 10 nM, time (day): 5) | growth inhibition by drug plus 177Lu-lilotomab satetraxetan (U-2932 [3]; 10 nM, time (day): 6) | growth inhibition by drug plus 177Lu-lilotomab satetraxetan (U-2932 [3]; 1000 nM, time (day): 3) | growth inhibition by drug plus 177Lu-lilotomab satetraxetan (U-2932 [3]; 1000 nM, time (day): 4) | growth inhibition by drug plus 177Lu-lilotomab satetraxetan (U-2932 [3]; 1000 nM, time (day): 5) | growth inhibition by drug plus 177Lu-lilotomab satetraxetan (U-2932 [3]; 1000 nM, time (day): 6) | growth inhibition by drug plus 177Lu-lilotomab satetraxetan (RIVA [4]; 10 nM, time (day): 3) | growth inhibition by drug plus 177Lu-lilotomab satetraxetan (RIVA [4]; 10 nM, time (day): 4) | growth inhibition by drug plus 177Lu-lilotomab satetraxetan (RIVA [4]; 10 nM, time (day): 5) | growth inhibition by drug plus 177Lu-lilotomab satetraxetan (RIVA [4]; 10 nM, time (day): 6) | growth inhibition by drug plus 177Lu-lilotomab satetraxetan (RIVA [4]; 100 nM, time (day): 3) | growth inhibition by drug plus 177Lu-lilotomab satetraxetan (RIVA [4]; 100 nM, time (day): 4) | growth inhibition by drug plus 177Lu-lilotomab satetraxetan (RIVA [4]; 100 nM, time (day): 5) | growth inhibition by drug plus 177Lu-lilotomab satetraxetan (RIVA [4]; 100 nM, time (day): 6)
1 | Cc1nc(Nc2ncc(C(=O)Nc3c(C)cccc3Cl)s2)cc(N2CCN(CCO)CC2)n1 | -0.00248 | -0.0473 | -0.15 | -0.0827 | 0.487 | 0.65 | 0.693 | 0.752 | 0.376 | 0.323 | 0.282 | 0.128 | 0.779 | 0.826 | 0.856 | 0.867 | -0.0537 | -0.0412 | -0.0107 | 0.0287 | 0.607 | 0.75 | 0.816 | 0.88 | 0.558 | 0.581 | 0.582 | 0.575 | 0.838 | 0.89 | 0.901 | 0.91
2 | COc1ccc(C2CC(c3ccccc3)=NN2c2ccc(S(N)(=O)=O)cc2)cc1 (configuration not stated) | 0.0454 | 0.0281 | -0.0412 | -0.122 | -0.0544 | 0.00397 | -0.0999 | -0.129 |  |  |  |  |  |  |  |  | 0.0153 | 0.0306 | 0.0246 | 0.0751 | -0.0784 | 0.0449 | -0.00789 | 0.0654 | 0.344 | 0.49 | 0.534 | 0.554 | 0.412 | 0.495 | 0.491 | 0.476
3 | O=C(O)CCCc1ccccc1 [4-Phenylbutyrate] | 0.0701 | 0.0509 | 0.00363 | -0.192 | 0.0343 | 0.0446 | -0.0113 | -0.154 |  |  |  |  |  |  |  |  | 0.0355 | 0.105 | 0.141 | 0.163 | 0.0377 | 0.0642 | 0.124 | 0.195 | 0.43 | 0.538 | 0.547 | 0.56 | 0.419 | 0.5 | 0.507 | 0.511
4 | COc1cc2/c(=N/c3ccc(Br)cc3F)nc[nH]c2cc1OCC1CCN(C)CC1 [Vandetanib (Zactima)] | -0.05 | -0.0325 | -0.0228 | 0.016 | -0.236 | -0.171 | -0.167 | -0.12 | -0.203 | -0.201 | -0.23 | -0.529 | -0.273 | -0.353 | -0.318 | -0.441 | -0.0662 | -0.0404 | -0.009 | 0.0527 | -0.276 | -0.164 | -0.119 | -0.041 | 0.331 | 0.49 | 0.516 | 0.535 | 0.268 | 0.377 | 0.373 | 0.355
